PubChem BioAssay AID743279 (National Center for Advancing Translational Sciences (NCATS), 2014)
About 17,000 (4.7%) of roughly 360,000 compounds were called active. About 5% were inconclusive and are not listed. The entries come from a sample that favours actives as a whole. Unmarked numbers belong to inactive results. Cut-off read from the data, not from the text of the source: active = activity change below about -50%; inconclusive = mostly about -30% to -49%; inactive = weaker than that.

assay: qHTS for Inhibitors of Inflammasome Signaling: IL-1-beta AlphaLISA Primary Screen; settings: THP-1 LPS/ATP IL-1B secretion, 16 h; at 57.5 µM, active compounds read low
Procedure, shortened: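 THP-1 cells pretreated 1 hr with compounds (up to 57.5 uM final), then stimulated with LPS (250 ng/mL final) plus ATP (1.25 mM final); secreted IL-1B measured by AlphaLISA after 16 hr, decreased signal indicating inhibition.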
% is set by controls: 0 for no effect and ±100 for the full control effect.

Compound	activity change
O=C(Cc1ccc([N+](=O)[O-])cc1)NCCS(=O)(=O)N1CCN(c2ccccc2)CC1	16.3%
CCOC(=O)N1CCN(C(=O)C[C@@H]2C[C@@]3(C(=O)OC)CCCCC=C3N(CCC3=CCCCC3)C2=O)CC1	-20.9%
O=c1[nH]c2ccccc2n1C1CCN(CCOc2ccccc2)CC1	-51.9% (active)
Cc1ccc(S(=O)(=O)N(C)C)cc1NC(=O)CN1c2cccc3cccc(c23)S1(=O)=O	12.6%
CCOC(=O)C1=C(COC(=O)[C@H](C)NS(=O)(=O)c2ccccc2F)NC(=O)NC1C (some centres not stated)	-51.3% (active)
Cc1ccc(NS(=O)(=O)c2cc3c(cc2C)NC(=O)CO3)cc1	-0.465%
O=C(Nc1ccc(S(=O)(=O)N2CCOCC2)cc1)C1CCN(S(=O)(=O)c2ccc(Cl)cc2)CC1	-6.97%
COc1ccc(C(C[N+](=O)[O-])n2nc(C)cc2C)cc1 (configuration not stated)	-102% (active)
O=C1c2ccccc2C(c2nc3ccccc3[nH]2)N1c1ccccc1 (configuration not stated)	81%
COc1ccc(NC(=S)NC2CCS(=O)(=O)C2)cc1 (configuration not stated)	7%
NC(Cc1ccccc1)c1csc(Nc2cc(Oc3ccccc3)ncn2)n1 (configuration not stated)	0%
Cc1cccc(C2c3[nH]c4ccccc4c3CCN2C(=O)c2cc(-c3cccn3C)n[nH]2)n1 (configuration not stated)	-60% (active)
Cn1c(=O)c2cc(NC(=O)NCCc3cccs3)ccc2n1Cc1cccc(C(F)(F)F)c1	1.3%
COc1ccc(NC(=O)c2cc(=O)[nH]c3ccccc23)cc1S(=O)(=O)N1CCOCC1	-13.1%
CN(C)CCCN1C(=O)CSC1c1ccc([N+](=O)[O-])cc1 (configuration not stated)	36.5%
c1cnc(NC2C3CC4CC(C3)CC2C4)nc1 (configuration not stated)	16.6%
O=C(NC1CCCC1)C1c2ccccc2OCC(=O)N1Cc1ccccc1 (configuration not stated)	27.8%
Cc1ccc(-c2ccc(CN3C(C(C)C)C(=O)N(Cc4cn(CCC5OCCO5)nn4)CCS3(=O)=O)cc2)cc1 (configuration not stated)	14.8%
CCc1oc(-c2ccc(OC)cc2)c(C(=O)OCCCCCO)c1C(C)OCCO (configuration not stated)	-1.94%
Cn1c(=N)n(CC(O)c2cccs2)c2ccccc21 (configuration not stated)	0%
C[C@H]1CN(c2ccc(Br)cc2)C(=O)[C@@H]1CC(=O)Nc1ccc(Br)cc1	3.7%
COc1cccc(NC(=O)Nc2ccc(F)cc2)c1	-27.3%
COc1ccccc1-n1c(-c2cc(-c3ccco3)[nH]n2)n[nH]c1=S	5.01%

Compound	activity change
COc1cc(C(=S)NC2CCCCC2)ccc1O	5.59%
Cc1ccc2cccc([N+](=O)[O-])c2n1	15%
CC(=O)Nc1ccc(C(=O)OCC(=O)Nc2ccc([N+](=O)[O-])cc2C(F)(F)F)cc1	-1.11%
Cc1cccc2[nH]c(CN(C)C(=O)C3CCC(=O)N(CCc4ccccc4)C3)nc12 (configuration not stated)	0%
Cc1cc(NC(=O)CCC(=O)N(c2cccc(F)c2)C(C(=O)NC2CCCC2)c2ccncc2)no1 (configuration not stated)	10.2%
Cc1ccc(CC(=O)Nc2ccc(OC(F)F)c(Cl)c2)cc1C	2.16%
CCCCn1c(N)c(N(CCOC)C(=O)CSCC(=O)Nc2cccc(C)c2)c(=O)[nH]c1=O	9.86%
CC1C(C)N(C(=O)CCl)c2ccccc2N1C(=O)CCl (configuration not stated)	-101% (active)
COc1ccc(-c2cc(C(=O)N(C)CC(=O)Nc3ccccc3Cl)c3ccccc3n2)cc1OC	-52.1% (active)
O=C(COC(=O)c1cc(-c2cccs2)nn1-c1ccccc1)Nc1cc([N+](=O)[O-])ccc1Cl	21.3%
CCOC(=O)c1ccn(S(=O)(=O)c2ccc(C)cc2)c1-c1ccccc1	40.2%
CC(=O)Oc1ccc(Cn2c(C)c(C(=O)NCc3ccc(C#N)cc3)sc2=O)cc1	8.83%
CC(=O)c1cccc(NC(=S)N2CCCC2)c1	24.4%
CCCCOC(=O)NCN1C(=O)C2C3C=CC(C3)C2C1=O (configuration not stated)	26.4%
CCc1cc2c(NC3CCCC3)ncnc2s1	-11.8%
CN(CC(=O)NCCc1ccc(F)cc1)CC(=O)Nc1ccc(F)c(F)c1F	-12.2%
CSC1=NCCN1C(=O)c1ccc(S(=O)(=O)N2CCOCC2)cc1	2.64%
CCC(CO)Oc1cc(NC(=O)c2cccc(F)c2)c2ncn(C(C)C)c2c1 (configuration not stated)	-4.82%
C=CCc1ccccc1OCC(O)CN1CCN(CCO)CC1 (configuration not stated)	9.73%
CCn1c(/C=C/c2ccc([N+](=O)[O-])o2)nc2ccccc2c1=O	-95.2% (active)
Cc1cc(-n2nc(C)cc2C)n2nc(C)c(-c3ccccc3)c2n1	-4.92%
CC(=O)N1CCN(Cc2cc(=O)oc3cc(C)ccc23)CC1	19.5%
Cc1ccc(Nc2cc(C)nc3c(C)ccc([N+](=O)[O-])c23)cc1	-61.1% (active)

Compound	activity change
CCOC(=O)Cc1csc(SCC(=O)Nc2ccc(C)cc2F)n1	21%
CC(C)(C)C1CCC(=O)N2CCC[C@]2(c2ccccc2)C1 (some centres not stated)	0.891%
COc1cc(C=C(OC(C)=O)c2ccc3c(c2)OCO3)cc(OC)c1OC	24.5%
Cc1ccc2c(C)c(C(=O)N(C)Cc3ccncn3)oc2c1C	13.6%
COC(=O)COc1ccc2c(c1C)O/C(=C\c1ccco1)C2=O	-8.17%
COc1cccc(-c2cc3nc(NCCOc4ccccc4Cl)n(C)c(=O)c3s2)c1	33.6%
Cc1nc(-c2ccc([N+](=O)[O-])cc2)c(-c2ccccc2)o1	-1.34%
CC(C(=O)Nc1ccc(O)c(C(=O)O)c1)N1C(=O)/C(=C/c2cccs2)SC1=S (configuration not stated)	3.56%
O=C(Nn1c(SCc2ccc([N+](=O)[O-])cc2)nc2ccccc2c1=O)c1ccc(F)cc1	-1.43%
COc1ccccc1CCNS(=O)(=O)c1cn(C)nc1C	-3.36%
COc1ccc(C(C(=O)NCc2ccccc2)n2c(=O)c(-c3ccccc3)nc3ccccc32)cc1 (configuration not stated)	-6.01%
Cc1cnc(NC(=O)c2ccccn2)s1	-99.9% (active)
Cc1ccc(S(=O)(=O)N2CCN(C(=O)COC(=O)c3c(C)cc(C)cc3C)CC2)c(C)c1	-9.93%
CC1(C(=O)Nc2ccc3c(c2)OCCO3)CCN1C(=O)Cc1cc(F)ccc1F (configuration not stated)	-2.62%
C=C(C)C1CC=C(C)/C(=N\NC(=O)CNc2ccccc2OC)C1 (configuration not stated)	-1.86%
O=C(Nc1cccc(C(F)(F)F)c1)c1ccc(N2CCNCC2)c([N+](=O)[O-])c1	-82.2% (active)
CCCCOc1ccc(CSC(=N)N)cc1[N+](=O)[O-]	-102% (active)
CCC(=O)N1CCC(C)(C(=O)Nc2cc(OC)c(OC)c(OC)c2)C1 (configuration not stated)	33.3%
CC(Oc1ccc(Cl)cc1)c1ccnn1S(C)(=O)=O (configuration not stated)	-4.95%
O=C1NC[C@@H](CCCCN2CCN(CCc3ccc(O)cc3)C(=O)C2=O)N(CC2CCCCC2)C1=O	24.5%
COC(=O)C[C@H]1C=C[C@@H](NS(=O)(=O)c2ccc(C)cc2)[C@@H](CO)O1	34.5%
CNC(=O)c1cccc2nc3ccccc3nc12	-78.6% (active)
COc1cccc(-c2nc3nc(C)cc(C)n3c2NC2CCCCC2)c1	8.2%

Compound	activity change
COc1cccc(C2c3[nH]c4ccccc4c3CCN2Cc2cccc(C)n2)c1 (configuration not stated)	-5.35%
CCOc1ccc(-c2ccc(SCC(=O)N3CCOCC3)nn2)cc1	71%
CCCCC[C@@H]1C=C(C(=O)OCC)[C@H](c2ccccc2)N1S(=O)(=O)c1ccc(C)cc1	37.3%
COc1ccc(C(=O)/C=C/c2ccc(OC3CSC3)cc2)cc1	-99.6% (active)
Cc1c(C#N)c(NC(=O)c2ccccc2)n(Cc2ccccc2)c1C	-78.4% (active)
CC(NCc1nc2ccccc2n1C)C12CC3CC(CC(C3)C1)C2 (configuration not stated)	-94.3% (active)
CC(C)C[C@H](NC(=O)Nc1cccc(C(F)(F)F)c1)C(=O)O	34.5%
Cc1ccccc1N1CCN(C(=O)c2cccnc2)CC1	-6.96%
c1cnc(N2CCN(c3ccc4ccccc4n3)CC2)nc1	-50.1% (active)
COc1ccc(C(O)c2nc(-c3ccc4c(c3)OCO4)cs2)cc1 (configuration not stated)	-22.4%
CCOC(=O)Nc1ccc(S(=O)(=O)N(C)C(C)C)cc1	24%
Clc1cccc(N=C2NN=C(c3ccc4c(c3)OCCO4)CS2)c1	-71.7% (active)
CC(=O)Nc1cccc(-c2ccnc3c2CC(C)(C(=O)NCc2ccccc2)O3)c1 (configuration not stated)	92.1%
CCc1ccccc1OCC(=O)Nc1nnc(C2CC2)s1	-16.9%
O=C(CCc1ccccc1)Nc1ccc(NC(=O)C2CCCCC2)nc1	-9.78%
Cc1cccn2c(=O)c(/C=C(\C#N)C(N)=O)c(N3CCCCCC3)nc12	-18.7%
C/C(=N\NC(=S)NCc1ccccc1)c1ccc(Cl)cc1	0%
O=C(Cc1ccc(Cl)cc1)c1ccccc1	-14.1%
N#CCCN(C(=O)Nc1ccc(Cl)c(Cl)c1)C1CCCCC1	-24.2%
CN(C)c1ccc(/C=N/Nc2cc(N3CCOCC3)nc(N3CCOCC3)n2)cc1	-1.5%
CCOc1cc(/C=N/O)ccc1OCc1ccccc1F	-8.72%
COC(=O)c1ccc(CSc2nnc(N)s2)o1	-16.4%
O=C(OCc1cn(-c2ccc(Cl)c(Cl)c2)nn1)c1ccccc1Cl	-2.76%
